Reference: PubChem BioAssay AID1851 (National Center for Advancing Translational Sciences (NCATS), 2009)
“And” between values parts separate entries of the source, which are not always exact repeats. Equal entries are not always repeated. In all, about 16,000 compounds went through this assay and about 2,600 (16%) were called active. Not shown: some 20% with an inconclusive outcome. Calls follow the shape of the dose curve; as a rule, active = well fitted curve in the direction sought with a large enough effect; inconclusive = small, poorly fitted or top-dose-only effect, or effect the other way; inactive = no such curve, though single readings can be large or run the other way. The entries come from a sample that favours actives as a whole. A structure can be active in one record and inactive in another.

target: Cytochrome P450 2D6 (Homo sapiens) (UniProt P10635); assay: Cytochrome panel assay with activity outcomes; settings: recombinant CYP, pro-luciferin dealkylation, luminescence, p450-cyp2d6; series mostly up to 57.1 µM; activity, negative = inhibition: at the top concentration
Sequence (P10635 whole entry, looked up): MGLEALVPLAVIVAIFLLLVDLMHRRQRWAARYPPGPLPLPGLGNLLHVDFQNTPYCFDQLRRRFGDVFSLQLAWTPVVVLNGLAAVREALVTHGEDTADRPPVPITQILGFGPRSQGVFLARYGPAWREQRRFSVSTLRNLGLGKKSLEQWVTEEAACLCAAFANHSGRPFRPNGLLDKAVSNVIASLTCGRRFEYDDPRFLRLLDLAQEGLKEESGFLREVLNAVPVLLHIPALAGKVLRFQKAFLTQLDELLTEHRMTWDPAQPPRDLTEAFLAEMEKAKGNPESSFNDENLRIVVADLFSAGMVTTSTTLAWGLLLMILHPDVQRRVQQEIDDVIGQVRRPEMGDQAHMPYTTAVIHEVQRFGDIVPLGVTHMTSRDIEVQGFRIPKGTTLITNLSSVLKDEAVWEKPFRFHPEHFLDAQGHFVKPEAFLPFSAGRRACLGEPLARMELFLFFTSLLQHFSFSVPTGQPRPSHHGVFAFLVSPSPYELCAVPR
% is scaled to controls: 0 for no effect and ±100 for the full control effect.

Compound	activity, negative = inhibition	AC50
O=C(O)[C@H]1C[C@@H]1[C@H](NP(=O)(c1ccccc1)c1ccccc1)c1ccccc1	10.1% (inactive)	
Cc1ccc(N=Nc2c(O)[nH]c(=O)[nH]c2=O)c([N+](=O)[O-])c1	-25.8% (inactive)	
CCCN(CCC)C1Cc2cc(OC)c(OC)cc2C1		25.1 µM (active) and inactive
C[C@H](CCC(=O)O)[C@H]1CC[C@]2(C)[C@@H]3C(=O)C[C@H]4C(C)(C)[C@@H](O)CC[C@]4(C)[C@H]3C(=O)C[C@@]12C	-4.73% [at 11.4 µM] (inactive)	
Fc1ccccc1CCNCc1cccc(Cl)c1Cl		0.0794 µM (active)
O=C(Nc1cccc(C(F)(F)F)c1)c1cccn(Cc2ccc3c(c2)OC(F)(F)O3)c1=O	11.6% (inactive)	
CCCCN1C(=O)C(C2c3ccccc3C(=O)N2Cc2ccccc2)C(=O)NC1=S (configuration not stated)	3.38% (inactive)	
NC(N)=NS(=O)(=O)c1ccc(N)cc1	4.32% [at 25.6 µM] (inactive)	
Clc1ccc(C(c2ccc(Cl)cc2)n2cc[n+](C[C@@H](OCc3ccc(Cl)cc3Cl)c3ccc(Cl)cc3Cl)c2)cc1		0.0398 µM (active)
C=C(C)CN1CC[C@@]23c4c5ccc(O)c4O[C@H]2c2[nH]c4ccccc4c2C[C@]3(O)[C@@H]1C5		inactive
Nc1nc(N)c2nc(CNc3ccc(C(=O)N[C@H](CCC(=O)O)C(=O)O)cc3)cnc2n1	-1.59% (inactive)	
CC1=C2C(=O)[C@@H]3[C@@H](CC=C4C[C@@H](O)CC[C@@]43C)[C@H]2CC[C@@]12O[C@H]1C[C@H](C)CN[C@H]1[C@@H]2C	9.41% [at 11.4 µM] (inactive)	
NC(=O)c1cc(N2CC2)c([N+](=O)[O-])cc1[N+](=O)[O-]	15.3% (inactive)	
CCN1C[C@@]2(COC)CC[C@H](OC)[C@]34[C@@H]1[C@]1(OCO[C@@]15C[C@@H](OC)C1C[C@H]3[C@H]5[C@@H]1OC)[C@H](O)[C@@H]24	2.41% [at 25.6 µM] (inactive)	
Cc1cc2c(C(F)(F)F)cc(=O)oc2c2c1NCCC2	-6.37% (inactive)	
COc1ccc2c3c1O[C@@H]1C(=O)CC[C@@]4(O)[C@@H](C2)N(CC2CC2)CC[C@]314		5.01 µM (active)
Cc1o[nH]c(=O)c1C[C@H](N)C(=O)O		inactive and 15.8 µM (active)
C=CCN1C[C@H](C)N([C@H](c2ccc(C(=O)N(CC)CC)cc2)c2cccc(OC)c2)C[C@H]1C		1.58 µM (active)
Oc1ccc2c3c1O[C@H]1c4[nH]c5ccccc5c4C[C@]4(O)[C@H](C2)N(CC2CC2)CC[C@@]314		2.51 µM (active) and 631 nM (active)
CN1C(=O)c2ccccc2Sc2ccc(C(=O)N3CCC4(CC3)OCCO4)cc21	13.9% (inactive)	
Cn1c(O)c(C(=N)COc2ccccc2)c(=O)n(C)c1=O	-6.8% (inactive)	

Compound	activity, negative = inhibition	AC50
CC[C@H](CO)NC(=O)[C@@H]1C=C2c3cccc4c3c(cn4C)C[C@@H]2N(C)C1		39.8 µM (active)
O=P(O)(O)CCP(=O)(O)O	10.1% [at 11.4 µM] (inactive)	
O=S(=O)(c1ccccc1)N1CCCCC1c1cccnc1 (configuration not stated)	-14.3% (inactive)	
CC1=C(C)[N+](=O)C2(O)CCCCC2(C)N1[O-] (configuration not stated)	18.1% (inactive)	
NC(N)=NN=Cc1c(Cl)cccc1Cl		10 µM (active)
C[C@@H]1O[C@H](O[C@@H]2C[C@@H](O)[C@]3(CO)[C@H]4[C@H](O)C[C@]5(C)[C@@H](C6=CC(=O)OC6)CC[C@@]5(O)[C@@H]4CC[C@]3(O)C2)[C@@H](O)[C@H](O)[C@H]1O		0.0501 µM (active)
CC(C)N[C@@H](C)Cc1ccc(I)cc1		0.1 µM (active)
O=C(Nc1ccc(C(F)(F)F)cc1)c1cccn(Cc2ccc3c(c2)OC(F)(F)O3)c1=O	-11.5% (inactive)	
COc1ccc2c(c1)[C@]13CCCC[C@@H]1[C@H](C2)NCC3		6.31 µM (active)
NNC(N)=O	12.2% (inactive)	
Nc1ccc(S(=O)(=O)c2ccc(NCN3C(=O)NC(=O)C(=O)C3=O)cc2)cc1	4.3% [at 11.4 µM] (inactive)	
COc1ccccc1N1CCNCC1	-9.83% (inactive)	
CCCN1CCC[C@H](c2cccc(C#N)c2)C1		31.6 µM (active)
CCOP(=O)(CN(CC)CCNP(=O)(OCC)OCC)OCC	7.73% (inactive)	
CC(C)C[C@H]1C(=O)N2CCC[C@@H]2[C@]2(O)O[C@](NC(=O)[C@@H]3C=C4c5cccc6[nH]c(Br)c(c56)C[C@H]4N(C)C3)(C(C)C)C(=O)N12	-2.92% (inactive)	
Nc1ccccc1O.O.O=C(O)[C@H]1[O][Sb][O][C@H]1C(=O)O	-5.13% [at 11.4 µM] (inactive)	
CC(NCc1ccc(Cl)cc1)C(O)c1ccccc1 (configuration not stated)		0.0708 µM (active)
O=C(Nc1ccc(Cl)cc1C(=O)c1ccccc1Cl)c1ccco1	18.6% (inactive)	
CN1C(=O)CCS(=O)(=O)[C@H]1c1ccc(Cl)cc1	3.35% (inactive)	
Cc1nc2ccccc2c(=O)n1-n1cnnc1	2.1% (inactive)	
N[C@@H]1C=CC=C(C(=O)O)C1	1.21% (inactive)	

Compound	activity, negative = inhibition	AC50
C[C@]1(O)CC[C@H]2[C@@H]3[C@@H](O)CC4=CC(=O)CC[C@@]4(C)[C@H]3CC[C@]21C	10.5% [at 11.4 µM] (inactive)	
CN(N=O)C(=O)N[C@H]1[C@@H](O)[C@H](O)[C@H](CO)O[C@@H]1O	-1.92% [at 25.6 µM] (inactive)	
NC(=O)CI		inactive
CN1CCN(c2ccc([N+](=O)[O-])c(N/N=C3\CN4CCC3CC4)c2)CC1	37.9% (inactive)	
C[N+]1(C)CCO[C@](O)(c2ccc(-c3ccc([C@]4(O)C[N+](C)(C)CCO4)cc3)cc2)C1	6.78% [at 25.6 µM] (inactive)	
c1cc(CN2CCCCC2)cc(OCCCNc2nc3ccccc3s2)c1	4.28% (inactive)	
CC1=C(CC[C@H](C)CO)O[C@@H]2C[C@@H]3[C@H]4CC[C@H]5C[C@@H](O)CC[C@]5(C)[C@@H]4CC(=O)[C@@]3(C)[C@@H]12	-3.67% [at 11.4 µM] (inactive)	
CCC(=O)O[C@@](Cc1ccccc1)(c1ccccc1)[C@@H](C)CN(C)C		7.94 µM (active)
O=C(CCCC1=NS(=O)(=O)c2ccccc2N1)N1CCC2(CC1)OCCO2	8.08% (inactive)	
CC(=O)N1CC[N+](C)(C)CC1	-1.9% (inactive)	
C=CCN1C(=O)c2ccccc2Sc2ccc(C(=O)N3CCC4(CC3)OCCO4)cc21	-5.85% (inactive)	
COc1ccc(OCC(=O)Nc2ccc(Cl)cc2C(=O)c2ccccc2)cc1	-2.96% (inactive)	
CCCCC/C=C\C/C=C\C/C=C\C/C=C\CCCC(=O)Nc1ccc(O)cc1	13.4% (inactive)	
COc1cc(C[C@H](C)N)c(OC)cc1I		25.1 µM (active)
COC1=CC(=O)O[C@@H](/C=C\c2ccccc2)C1	0.589% [at 25.6 µM] (inactive)	
C/C(=C\C=C/[C@@H](C)C(=O)O)[C@H]1CN[C@H](C(=O)O)[C@@H]1CC(=O)O	3.09% (inactive)	
Cc1ccc(C2(c3ccc(C)c(O)c3C)CCN(C)CC2)c(C)c1O	-18.9% [at 11.4 µM] (inactive)	
Clc1ccccc1-c1cncnc1NCCc1cnc[nH]1		3.98 µM (active)
C(#CCN1CCCC1)CN1CCCC1	9.47% [at 25.6 µM] (inactive)	
O=[As](O)(O)c1ccc2nc3cc([As](=O)(O)O)ccc3nc2c1	14.5% [at 11.4 µM] (inactive)	
FC(F)(F)c1nc2ccc(SSc3ccc4nc(C(F)(F)F)[nH]c4c3)cc2[nH]1	-8.27% [at 11.4 µM] (inactive)	

Compound	activity, negative = inhibition	AC50
CC(C)COC(=O)OCN1C(=O)CN(CCN2CC(=O)N(COC(=O)OCC(C)C)C(=O)C2)CC1=O	2.09% (inactive)	
O=C(NC1CCCCC1)NC1CC2CCC(C1)N2Cc1nnnn1Cc1ccc2c(c1)OCO2 (configuration not stated)		6.31 µM (active)
CCOC(=O)[C@@H]1[C@@H]2c3ccccc3-c3ccccc3[C@H]2C[C@H]1O	-5.13% [at 11.4 µM] (inactive)	
O=C(O)/C=C\c1ccc[c]([Sb](=[O])([OH])[OH])c1	-6.51% [at 11.4 µM] (inactive)	
C[C@@H](Cc1ccccc1)NCCC(c1ccccc1)c1ccccc1		0.01 µM (active)
C[N+]1(C)CCN(c2ccccc2)CC1	-13.7% (inactive)	
COc1ccccc1CN1CCCC2(CCN(C(=O)Oc3ccccc3)CC2)C1		3.98 µM (active)
CC(C)CC(=O)C[C@H](O)C(Cl)(Cl)Cl	2.83% [at 11.4 µM] (inactive)	
CCCCN1C(=O)/C(=C/c2ccc(N(C)C)cc2)C(=O)N(Cc2ccco2)C1=O	2.94% (inactive)	
C[C@H](N)[C@@H](O)c1ccccc1	-7.7% [at 25.6 µM] (inactive)	
CCCCn1c(O)c(C(CC)=Nc2ccc(OC)cc2OC)c(=O)[nH]c1=O		12.6 µM (active)
COc1cc2c(cc1OC)[C@]13CC[N@+]4(C)CC5=CCO[C@H]6CC(=O)N2[C@@H]1[C@@H]6[C@@H]5C[C@]34O	-2.44% [at 11.4 µM] (inactive)	
N#C/C(=C\c1ccc(O)c(O)c1)C(=O)NCCCNC(=O)/C(C#N)=C/c1ccc(O)c(O)c1	-4.88% (inactive)	
CCCN(CCC)[C@@H]1CCc2ccc(O)cc2C1		794 nM (active) and inactive
c1cncc([C@@H]2CCCCN2)c1	-6.82% [at 25.6 µM] (inactive)	
Cn1cnc(CCN)c1	10.3% (inactive)	
COC(=O)N1CCC2(CCCN(C)C2)CC1		inactive
CC(=O)N1CCC2(CC1)CC(=O)c1cc(OCC(=O)N3CCN(C)CC3)ccc1O2	-11.1% (inactive)	
CCOC(=O)N1CCC(NC(=O)CCc2nc(C3=CCN(C)CC3)no2)CC1	1.28% (inactive)	
